# Data taken from PubChem BioAssay AID651900 (Broad Institute, 2012).
# Some of the results follow. Active and inactive are the calls of the source. No rule for the calls is given here.
# Assay: cytotoxicity in NIH3T3 fibroblasts, dose response, cytotoxicity control, cell-based, plate reader, cherry-pick, two tests (AID 651900)
# Details: activity: test 2 concentration series, at 26 µM; series mostly up to 26 µM; activity change, negative = cytotoxicity: at the top concentration
Structure (SMILES),"activity change, negative = cytotoxicity",activity [%]
C=CCn1c(SCc2c(C(=O)OC)sc(N)c2C(=O)OC)nnc1-c1ccc(Cl)cc1,-11.5% (inactive),-11.5
CC1(C)CC(=O)C=C(c2ccc3ncccc3c2)C1,-5.48% (inactive),-5.48
Cc1c2cnn(CC(=O)NCc3ccccn3)c(=O)c2c(C)n1Cc1ccc(Cl)cc1,7.63% (inactive),7.63
Cn1c(=O)c2c(nc(OCc3cccnc3)n2Cc2ccccc2)n(C)c1=O,-10.3% (inactive),-10.3
O=C(c1ccncc1)N1CC[C@@H]2[C@H]1c1cc(Br)ccc1N[C@@H]2CO,-11.2% (inactive),–
CC(=O)c1ccc(N2CCN(C(=O)c3ccc4nc[nH]c4c3)CC2)cc1,-0.738% (inactive),-0.738
COCCNC(=O)C[C@H]1CC[C@@H]2[C@H](COc3ccc(NC(=O)Nc4cccc(F)c4)cc3C(=O)N2C)O1,5.05% [at 23.5 µM] (inactive),–
CCC(CO)Oc1cc(NC(=O)c2cccc(F)c2)c2ncn(C(C)C)c2c1 (configuration not stated),-12% (inactive),–
CN1c2ccc(-c3ccccc3)cc2[C@H]2[C@H](CCN2C(=O)Cc2ccccn2)[C@H]1CO,1.08% [at 23.5 µM] (inactive),–
COc1cc(-c2n[nH]c(=S)n2Cc2ccccc2)cc(OC)c1OC,8.41% (inactive),8.41
CCCOc1ccc2c3c(c(=O)oc2c1OCCC)CCC3,-3.77% (inactive),-3.77
CC(=O)CSc1nnc(CSc2ncccn2)n1C1CCCCC1,1.8% (inactive),1.8
CC(=O)O[C@]1(C(C)=O)CC[C@H]2[C@@H]3C=C(C)C4=CC(=O)CC[C@]4(C)[C@H]3CC[C@@]21C,-6.83% (inactive),-6.83
Cc1ccc(Cc2c(C)nc3nc(SCC(=O)NCCN4CCOCC4)nn3c2C)cc1,-6.78% (inactive),-6.78
Cc1c(OC(C)C(=O)NCC2CCC(C(=O)O)CC2)ccc2c1oc(=O)c1ccccc12 (configuration not stated),1.67% (inactive),1.67
Cc1nc(=O)c(-c2ccccc2)c(C)n1-c1ccc(Br)cc1,-4.55% (inactive),-4.55
CS(=O)(=O)N1[C@H](C(=O)NCc2ccncc2)[C@@H](CO)[C@@H]2Cn3c(ccc(C4=CCCCC4)c3=O)[C@@H]21,-5.89% (inactive),–
Cc1nc2nc(SCC(=O)NCc3ccco3)nn2c(C)c1Cc1ccccc1,-7.64% (inactive),-7.64
O=c1[nH]c(N2CCN(Cc3ccc4c(c3)OCO4)CC2)nc2c1CCCC2,6.08% (inactive),6.08
O=C(CSc1n[nH]c(-c2cccnc2)n1)Nc1ccnc2ccccc12,-10.2% (inactive),-10.2
C=C(C)CSc1nc(N)c2c3c(sc2n1)CCC3,4.68% (inactive),4.68
